From PubChem BioAssay
Several values for one entry are separate records, joined by “and”; a condition that tells them apart may be missing. Identical values can stand only once. Results filed as inconclusive are left out. Activity calls are given as the source filed them.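 The calls were made as follows, unless noted: active = normalized viability below 100% at a tested concentration; inactive = the rest.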

Legend:
[1] = growth inhibition of DIPG glioma cells, dose response, cell-based, SU-DIPG-XVII, MIPE5.0, CellTiter-Glo, qHTS (AID 1347060; cut-off not given, nearly all actives have AC50 up to about 26 µM;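 as to AC50: cells exposed to compound for 48 hours before viability readout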); details: SU-DIPG-XVII viability, CellTiter-Glo ATP luminescence
[2] = growth inhibition of DIPG glioma cells, dose response, cell-based, SU-DIPG-XIII, MIPE4.0, CellTiter-Glo, qHTS (AID 1347061; cut-off not given, nearly all actives have AC50 up to about 37 µM;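 also: cells exposed to compound for 48 hours before readout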); details: SU-DIPG-XIII viability, CellTiter-Glo ATP luminescence
[3] = growth inhibition of DIPG glioma cells, dose response, cell-based, JHH-DIPG-1, MIPE4.0, CellTiter-Glo, qHTS (AID 1347062; cut-off not given, nearly all actives have AC50 up to about 27 µM;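 as to AC50: cells exposed to compound for two days before readout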); details: JHH-DIPG-1 viability, CellTiter-Glo ATP luminescence
[4] = growth inhibition of DIPG glioma cells, dose response, cell-based, SU-DIPG-IV, MIPE4.0, CellTiter-Glo, qHTS (AID 1347063; cut-off not given, nearly all actives have AC50 up to about 30 µM;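 also: compound exposure lasted 48 hours before the viability readout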); details: SU-DIPG-IV viability, CellTiter-Glo ATP luminescence
[5] = growth inhibition of DIPG glioma cells, dose response, cell-based, SU-DIPG-XIII, MIPE5.0, CellTiter-Glo, qHTS (AID 1347064; cut-off not given, nearly all actives have AC50 up to about 23 µM;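 as to AC50: cells exposed to compound for 48 hours before the viability read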); details: SU-DIPG-XIII viability, CellTiter-Glo ATP luminescence
[6] = viability loss in pontine glioma line – cell-based, SU-DIPG-XXV, MIPE5.0, CellTiter-Glo, qHTS, dose response (AID 1347065; cut-off not given, nearly all actives have AC50 up to about 26 µM;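 also: cells exposed to compound for 48 hours before ATP readout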); details: CellTiter-Glo ATP luminescence
[7] = SU-DIPG-VI glioma cell viability, MIPE4.0 library, CellTiter-Glo luminescence, qHTS (AID 1347066; cut-off not given, nearly all actives have AC50 up to about 30 µM;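 also: cells exposed to compound for 48 hours before readout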); details: CellTiter-Glo ATP luminescence
[8] = JHH-DIPG-1 glioma cell viability, MIPE5.0 library, CellTiter-Glo luminescence, qHTS (AID 1347067; cut-off not given, nearly all actives have AC50 up to about 26 µM;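 also: cells exposed to compound for 48 hours before readout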); details: JHH-DIPG-1 glioma viability, CellTiter-Glo ATP luminescence
[9] = SU-DIPG-XXV glioma cell viability, MIPE5.0 library, qHTS (AID 1347068; cut-off not given, nearly all actives have IC50 up to about 30 µM;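 as to IC50: cells exposed to compound for 48 hours before viability readout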)
[10] = sensitizers of A549 cells to miR-34 induction, primary screen, imaging, A549 dox-inducible miR-34, nuclei and caspase counts (AID 1347080;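 active = compounds whose cell count with miR-34 switched on is under 0.7 times the count with it off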); details: A549 miR-34 inducible, Hoechst nuclei count, 48 h
[11] = modifiers of HSF1 nuclear foci, imaging, Selleck Cancer Library (AID 1347162; in the data active = plate-normalised HSF1 focus index below about 0.46); details: human cells, at 10 µM; SSMD: measured here: HSF1 foci SSMD mean; cell count: measured here: cell number; plate-normalised HSF1 focus index: stronger effect = lower value
[12] = survival rescue of mitochondrial mutant cells in low glucose, primary screen, MELAS cybrids, Rieske KO mouse fibroblasts, CellTiter-Glo (AID 1508586;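 active = mean z-score across replicates of 1.96 or higher in either the MELAS or the Rieske mutant cell line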;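 also: z relative to plate mean and SD of compound and empty wells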)
[13] = ovarian cancer cell viability with rucaparib, profiling panel, oncology-focused library, rucaparib conditional (AID 1508598); details: patient-derived ovarian cancer cells, CellTiter-Glo viability, 144 h, stronger effect = lower value
[14] = viability rescue of complex I mutant cybrids, primary screen, cell-based, galactose medium, ATP luminescence (AID 1645843;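 active = z-score of at least 1.8 in each of two replicates, scored against plate mean and spread of sample wells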;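 also: positive z means more ATP and so rescue of galactose-driven cybrid death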); details: complex I mutant cybrid cells, 72 h, stronger effect = higher value
[15] = stronger effect = lower value, cell number ratio, induced over uninduced
[16] = measured here: relative caspase fold change +Dox/-Dox
[17] = measured here: total cells with miR-34 induction, stronger effect = lower value
[18] = measured here: total cells without miR-34 induction

C[C@@H](Oc1ccc2[nH]nc(/C=C/c3cnn(CCO)c3)c2c1)c1c(Cl)cncc1Cl
AC50 [1]: 29.5 nM (active)
AC50 [2]: 418 nM (active)
AC50 [3]: 20900 nM (active)
AC50 [4]: 5900 nM (active)
AC50 [5]: 14.8 nM (active)
AC50 [6]: 10.5 nM (active)
AC50 [7]: 16600 nM (active)
AC50 [8]: 468 nM (active)
IC50 [9]: 2090 nM (active)

CCOC(=O)/C=C/[C@H](C[C@@H]1CCNC1=O)NC(=O)[C@@H](CC(=O)[C@@H](NC(=O)c1cc(C)on1)C(C)C)Cc1ccc(F)cc1
outcome [1]: inactive
outcome [2]: inactive
outcome [3]: inactive
outcome [4]: inactive
outcome [5]: inactive
outcome [6]: inactive
outcome [7]: inactive
outcome [8]: inactive
outcome [9]: inactive

CS(=O)(=O)c1cccc(CNc2nc(Nc3ccc4c(c3)CCC(=O)N4)ncc2C(F)(F)F)c1
AC50 [1]: 6610 nM (active)
AC50 [2]: 18700 nM (active)
AC50 [3]: 16600 nM (active)
AC50 [4]: 18700 nM (active)
AC50 [5]: 8330 nM (active)
AC50 [6]: 4680 nM (active)
AC50 [7]: 16600 nM (active)
AC50 [8]: 2350 nM (active)
IC50 [9]: 8330 nM (active)
fold change [10, 15]: 0.913 (inactive) and 0.835 (inactive)
fold change [10, 16]: 0.606 and 1.43
cell count [10, 17]: 1320 and 1930
cell count [10, 18]: 1440 and 2320
SSMD [11]: -1.44
cell count [11]: 7540
plate-normalised HSF1 focus index [11]: 0.911 (inactive)
z-score ([12]; MELAS cybrid survival, CellTiter-Glo 48 h, stronger effect = higher value): -0.299 (inactive)
z-score ([12]; Rieske KO mouse fibroblast survival, CellTiter-Glo 72 h): -0.256
viability ([13]; at 0.000305 µM, OCI-C5x cells, with rucaparib 10 µM, 100% = cells with rucaparib alone): 98.4% (active)
viability ([13]; at 0.000305 µM, OCI-C5x cells, without rucaparib): 109% (inactive)
viability ([13]; at 0.000305 µM, OCI-P5x cells, with rucaparib 20 µM, 100% = cells with rucaparib alone): 88.7% (active)
viability ([13]; at 0.000305 µM, OCI-P5x cells, without rucaparib): 101% (inactive)
viability ([13]; at 0.00122 µM, OCI-C5x cells, with rucaparib 10 µM, 100% = cells with rucaparib alone): 108% (inactive)
viability ([13]; at 0.00122 µM, OCI-C5x cells, without rucaparib): 114% (inactive)
viability ([13]; at 0.00122 µM, OCI-P5x cells, with rucaparib 20 µM, 100% = cells with rucaparib alone): 84.8% (active)
viability ([13]; at 0.00122 µM, OCI-P5x cells, without rucaparib): 106% (inactive)
viability ([13]; at 0.00488 µM, OCI-C5x cells, with rucaparib 10 µM, 100% = cells with rucaparib alone): 113% (inactive)
viability ([13]; at 0.00488 µM, OCI-C5x cells, without rucaparib): 112% (inactive)
viability ([13]; at 0.00488 µM, OCI-P5x cells, with rucaparib 20 µM, 100% = cells with rucaparib alone): 93.9% (active)
viability ([13]; at 0.00488 µM, OCI-P5x cells, without rucaparib): 109% (inactive)
viability ([13]; at 0.0195 µM, OCI-C5x cells, with rucaparib 10 µM, 100% = cells with rucaparib alone): 104% (inactive)
viability ([13]; at 0.0195 µM, OCI-C5x cells, without rucaparib): 109% (inactive)
viability ([13]; at 0.0195 µM, OCI-P5x cells, with rucaparib 20 µM, 100% = cells with rucaparib alone): 91.7% (active)
viability ([13]; at 0.0195 µM, OCI-P5x cells, without rucaparib): 108% (inactive)
viability ([13]; at 0.0781 µM, OCI-C5x cells, with rucaparib 10 µM, 100% = cells with rucaparib alone): 102% (inactive)
viability ([13]; at 0.0781 µM, OCI-C5x cells, without rucaparib): 109% (inactive)
viability ([13]; at 0.0781 µM, OCI-P5x cells, with rucaparib 20 µM, 100% = cells with rucaparib alone): 88% (active)
viability ([13]; at 0.0781 µM, OCI-P5x cells, without rucaparib): 112% (inactive)
viability ([13]; at 0.313 µM, OCI-C5x cells, with rucaparib 10 µM, 100% = cells with rucaparib alone): 108% (inactive)
viability ([13]; at 0.313 µM, OCI-C5x cells, without rucaparib): 116% (inactive)
viability ([13]; at 0.313 µM, OCI-P5x cells, with rucaparib 20 µM, 100% = cells with rucaparib alone): 93.7% (active)
viability ([13]; at 0.313 µM, OCI-P5x cells, without rucaparib): 115% (inactive)
viability ([13]; at 1.25 µM, OCI-C5x cells, with rucaparib 10 µM, 100% = cells with rucaparib alone): 113% (inactive)
viability ([13]; at 1.25 µM, OCI-C5x cells, without rucaparib): 116% (inactive)
viability ([13]; at 1.25 µM, OCI-P5x cells, with rucaparib 20 µM, 100% = cells with rucaparib alone): 75.9% (active)
viability ([13]; at 1.25 µM, OCI-P5x cells, without rucaparib): 107% (inactive)
viability ([13]; at 5 µM, OCI-C5x cells, with rucaparib 10 µM, 100% = cells with rucaparib alone): 56.8% (active)
viability ([13]; at 5 µM, OCI-C5x cells, without rucaparib): 59.8% (active)
viability ([13]; at 5 µM, OCI-P5x cells, with rucaparib 20 µM, 100% = cells with rucaparib alone): 44.7% (active)
viability ([13]; at 5 µM, OCI-P5x cells, without rucaparib): 74.7% (active)
z-score [14]: -0.545 (inactive)

C=CCNC1=C2C[C@@H](C)C[C@H](OC)[C@H](O)[C@@H](C)/C=C(\C)[C@H](OC(N)=O)[C@@H](OC)/C=C\C=C(/C)C(=O)NC(=CC1=O)C2=O
AC50 [1]: 1180 nM (active)
AC50 [2]: 1050 nM (active)
AC50 [3]: 2640 nM (active)
AC50 [4]: 118 nM (active)
outcome [5]: inactive
AC50 [6]: 7420 nM (active)
AC50 [7]: 14800 nM (active)
AC50 [8]: 934 nM (active)
IC50 [9]: 10500 nM (active)
fold change [10, 15]: 1.02 (inactive)
fold change [10, 16]: 1.33
cell count [10, 17]: 1940
cell count [10, 18]: 1900

COc1cccc2c(NCc3ccccc3)nc(-n3c(N)nc4ccccc43)nc12
AC50 [1]: 3720 nM (active)
outcome [2]: inactive
AC50 [3]: 9350 nM (active)
AC50 [4]: 3320 nM (active)
AC50 [5]: 3320 nM (active)
AC50 [6]: 2630 nM (active)
AC50 [7]: 2640 nM (active)
AC50 [8]: 2950 nM (active)
IC50 [9]: 2950 nM (active)

COC(=O)C[C@](O)(CCCC(C)(C)O)C(=O)O[C@@H]1C(OC)=CC23CCCN2CCc2cc4c(cc2[C@H]13)OCO4 (stereo partly specified)
AC50 [1]: 66.1 nM (active)
outcome [2]: inactive
outcome [3]: inactive
outcome [4]: inactive
AC50 [5]: 118 nM (active)
AC50 [6]: 93.4 nM (active)
outcome [7]: inactive
AC50 [8]: 332 nM (active)
outcome [9]: inactive

Cc1c(CN2CCN(C(=O)[C@H](C)O)CC2)sc2c(N3CCOCC3)nc(-c3cnc(N)nc3)nc12
AC50 [1]: 590 nM (active)
AC50 [2]: 1870 nM (active)
AC50 [3]: 1870 nM (active)
AC50 [4]: 41.8 nM (active)
AC50 [5]: 590 nM (active)
AC50 [6]: 209 nM (active)
AC50 [7]: 935 nM (active)
AC50 [8]: 372 nM (active)
IC50 [9]: 934 nM (active)

O=c1c(-c2ccc(O)cc2)coc2cc(O[C@@H]3O[C@H](CO)[C@@H](O)[C@H](O)[C@H]3O)ccc12
outcome [1]: inactive
outcome [2]: inactive
outcome [3]: inactive
outcome [4]: inactive
outcome [5]: inactive
outcome [6]: inactive
outcome [7]: inactive
outcome [8]: inactive
outcome [9]: inactive

COc1cc(=C2C=c3ccccc3=N2)[nH]/c1=C/c1[nH]c(C)cc1C
AC50 [1]: 6610 nM (active)
AC50 [2]: 14800 nM (active)
AC50 [3]: 4690 nM (active)
AC50 [4]: 5900 nM (active)
AC50 [5]: 3320 nM (active)
AC50 [6]: 2090 nM (active)
AC50 [7]: 2640 nM (active)
AC50 [8]: 5900 nM (active)
IC50 [9]: 16600 nM (active)

Clc1cccc(-n2nnnc2NCc2ccccc2Oc2ccccn2)c1Cl
outcome [1]: inactive
outcome [2]: inactive
outcome [3]: inactive
outcome [4]: inactive
outcome [5]: inactive
outcome [6]: inactive
outcome [7]: inactive
outcome [8]: inactive
outcome [9]: inactive
